Values joined by “and” are separate entries in the source; they are usually repeats but may differ in a detail not shown here. Equal values may be shown once. Records with an inconclusive call do not appear. Entries that show only a call come without a potency. Unmarked numbers belong to inactive results. Active and inactive are the calls of the source. The call rests on the fitted dose curve; in most records, active means well fitted curve in the direction sought with a large enough effect in the repeat runs; inconclusive means weak or mixed curves; inactive means no such curve, though single readings can be large; an effect the other way counts as inactive or inconclusive.
Further: nearly all actives have a fitted effect of over 50% in size.
Potency means the concentration at half of the fitted maximal effect.

Sequence of Cytochrome P450 1A2 (Homo sapiens) (P05177 whole entry, looked up): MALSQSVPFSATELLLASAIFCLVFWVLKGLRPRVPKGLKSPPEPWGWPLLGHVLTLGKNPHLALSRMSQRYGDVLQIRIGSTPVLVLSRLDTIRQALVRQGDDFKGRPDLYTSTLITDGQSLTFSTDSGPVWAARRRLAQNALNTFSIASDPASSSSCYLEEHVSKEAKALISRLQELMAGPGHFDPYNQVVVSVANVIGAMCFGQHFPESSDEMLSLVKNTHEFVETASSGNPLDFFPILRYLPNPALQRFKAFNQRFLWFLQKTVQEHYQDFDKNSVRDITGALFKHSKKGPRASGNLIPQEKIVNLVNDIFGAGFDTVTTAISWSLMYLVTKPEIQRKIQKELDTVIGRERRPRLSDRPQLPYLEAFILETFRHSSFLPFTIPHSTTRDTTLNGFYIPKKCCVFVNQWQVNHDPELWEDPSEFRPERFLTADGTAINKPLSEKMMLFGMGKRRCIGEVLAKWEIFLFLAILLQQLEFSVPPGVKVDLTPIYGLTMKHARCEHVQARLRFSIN
Sequence of Voltage-gated inwardly rectifying potassium channel KCNH2 (Homo sapiens) (Q12809 whole entry, looked up): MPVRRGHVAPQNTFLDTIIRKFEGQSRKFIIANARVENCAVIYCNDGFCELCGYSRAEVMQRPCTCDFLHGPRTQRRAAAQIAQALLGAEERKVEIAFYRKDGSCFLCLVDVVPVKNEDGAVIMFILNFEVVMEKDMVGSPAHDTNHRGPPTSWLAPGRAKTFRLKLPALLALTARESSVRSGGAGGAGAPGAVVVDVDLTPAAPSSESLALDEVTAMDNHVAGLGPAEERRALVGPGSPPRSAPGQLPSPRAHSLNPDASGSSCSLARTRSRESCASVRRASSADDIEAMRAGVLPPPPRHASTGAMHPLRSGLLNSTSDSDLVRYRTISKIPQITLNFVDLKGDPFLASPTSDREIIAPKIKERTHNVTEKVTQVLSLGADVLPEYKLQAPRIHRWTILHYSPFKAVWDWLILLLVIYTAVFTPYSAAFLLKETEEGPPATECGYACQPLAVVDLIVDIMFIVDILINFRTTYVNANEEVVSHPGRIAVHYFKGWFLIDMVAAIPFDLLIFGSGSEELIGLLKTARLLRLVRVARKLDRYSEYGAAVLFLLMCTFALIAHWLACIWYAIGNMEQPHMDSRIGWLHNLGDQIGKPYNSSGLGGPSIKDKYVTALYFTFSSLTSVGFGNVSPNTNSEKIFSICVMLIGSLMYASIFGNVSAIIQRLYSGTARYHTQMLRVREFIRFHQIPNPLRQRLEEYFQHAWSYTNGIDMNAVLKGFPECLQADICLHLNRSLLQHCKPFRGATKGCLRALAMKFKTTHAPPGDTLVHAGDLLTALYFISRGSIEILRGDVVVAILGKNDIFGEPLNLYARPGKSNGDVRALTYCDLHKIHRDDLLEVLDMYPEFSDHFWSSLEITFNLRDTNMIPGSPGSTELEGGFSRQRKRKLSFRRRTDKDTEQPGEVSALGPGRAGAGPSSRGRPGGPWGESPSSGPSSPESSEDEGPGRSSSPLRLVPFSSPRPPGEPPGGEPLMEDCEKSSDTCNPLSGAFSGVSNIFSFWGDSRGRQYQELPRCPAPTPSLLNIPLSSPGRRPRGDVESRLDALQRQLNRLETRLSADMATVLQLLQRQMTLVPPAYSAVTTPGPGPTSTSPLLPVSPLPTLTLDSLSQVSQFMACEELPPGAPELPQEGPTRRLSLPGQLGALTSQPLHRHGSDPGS

For the first experiment, the target named is Cytochrome P450 1A2 (Homo sapiens) (UniProt P05177). The experiment can be described thus: Cytochrome P450 Family 1 Subfamily A Member 2 (CYP1A2) small molecule antagonists: luciferase reporter qHTS assay (AID 1671199). The note with it: P450-Glo CYP1A2 enzyme, luciferin luminescence, 1 h; series mostly up to 115 µM. An outline of the steps:
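Luminescence from luciferin formed by CYP1A2 from a proluciferin substrate, read 20 min after detection reagent. Compound was pre-incubated 10 min with enzyme-substrate, and reaction started with NADPH regeneration solution for 1 h at room temperature; furafylline control.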
In general terms: A reporter such as luciferase makes a cellular process visible.
Take `c1ccc(OCc2ccc(CCCN3CCOCC3)cc2)cc1`: the Potency result is “inactive”.

In the case of `CC(=O)/C=C/C1C(C)=CCCC1(C)C` (configuration not stated), the Potency result was “inactive”.

In the case of `N#Cc1cc2ccccc2c2ccccc12`, the Potency was 0.0636 µM (active).

Turning to `O=c1c2ccccc2nnn1CCl`, the Potency entry is “inactive”.

With `O=C(CCN1CCN2CCCC2C1)N1c2ccccc2Sc2ccc(Cl)cc21` (configuration not stated), the activity change, negative = inhibition is -23.8% [at 23.6 µM].

For `CC(C)c1ccc2c(C(C)C)cc(C(C)C)c(S(=O)(=O)O)c2c1`, the Potency result is “inactive”.

Take `ClC(Cl)(Cl)c1ccc(C(Cl)(Cl)Cl)cc1`: the Potency is 4.98 µM (active).

Take `O=C(NS(=O)(=O)/C=C/c1cccs1)c1ccc(F)cc1Br`: the Potency result is “inactive”.

With `NC(N)=N/N=C/c1c(Cl)cccc1Cl`, the Potency was 15.5 µM (active).

`COc1ccc2[nH]c(S(=O)Cc3ncc(C)c(OC)c3C)nc2n1` (configuration not stated): the Potency is 24.5 µM (active).

In the case of `C=CC[N+]1([C@H]2C[C@H]3[C@@H]4CC[C@H]5C[C@H](OC(C)=O)[C@@H](N6CCCCC6)C[C@]5(C)[C@H]4CC[C@]3(C)[C@H]2OC(=O)CC)CCCCC1`, the Potency result is “inactive”.

For `COc1ccccc1OC(=O)Oc1ccccc1OC`, the Potency is 4.56 µM (active).

Consider `Nc1cnn([C@@H]2O[C@H](CO)[C@@H](O)[C@H]2O)c(=O)n1`, for which the Potency result was “inactive”.

Consider `CCOc1ccc2[nH]cc(C(=O)NCc3ccccc3)c(=O)c2n1`, for which the Potency was 31.7 µM (active).

Take `Cn1c(=O)c2c(ncn2CC(O)CO)n(C)c1=O` (configuration not stated): the Potency result is “inactive”.

With `Cc1c(Cn2ccnc2)c2ccccc2n1CCC(=O)O`, the Potency is 12.3 µM (active).

`CCCCOC(=O)c1ccccc1C(=O)OCC(CC)CCCC` (configuration not stated): the Potency was 12.6 µM (active).

For the compound `Cn1sccc1=O`, the Potency was 35.6 µM (active) and 31.7 µM (active).

For the compound `CCOC(=O)C1=C(C)NC(C)=C(C(=O)OC)C1c1cccc([N+](=O)[O-])c1` (configuration not stated), the Potency entry is “inactive”.

As to `O=C(c1ccc(O)cc1)c1ccc(O)cc1`, the Potency was 39.9 µM (active).

For the compound `C=Cc1c(C)c2cc3[nH]c(cc4nc(cc5nc(cc1[nH]2)C(C)=C5CCC(=O)O)C(CCC(=O)O)=C4C)c(C)c3C=C`, the Potency result is “inactive”.

Consider `CCCC[C@H]1CN(CC2CCOCC2)C(=O)OC12CCN(C1(C)CCN(C(=O)c3c(C)ncnc3C)CC1)CC2`, for which the Potency is 35.2 µM (active).

Take `CCCCCCOC(=O)CCC`: the Potency entry was “inactive”.

As for `CC(=O)c1c(C)c([N+](=O)[O-])c(C(C)(C)C)c([N+](=O)[O-])c1C`, the Potency was 11.2 µM (active).

In the case of `Oc1ccc(Sc2ccc(O)cc2)cc1`, the Potency was 41.9 µM (active).

For the compound `O=S1(=O)c2cccc3cccc(c23)N1CCCN1CCN(c2ccc(F)cc2)CC1`, the Potency is 15.5 µM (active).

Consider `OC(CCN1CCCCC1)(c1ccccc1)C1CCCCC1` (configuration not stated), for which the Potency result was “inactive”.

With `O=C(Nc1ccccc1)OCC(CN1CCCCC1)OC(=O)Nc1ccccc1` (configuration not stated), the Potency entry was “inactive”.

Consider `S=C(S)NCCNC(=S)S`, for which the Potency result is “inactive”.

As for `COC(=O)CSc1cc(N=c2sc(=O)n3n2CCCC3)c(F)cc1Cl`, the Potency was 3.17 µM (active).

For `CC(=O)O[C@H]1C[C@@H]2CC[C@@H]3[C@H](CC[C@@]4(C)[C@H]3C[C@H]([N+]3(C)CCCCC3)[C@@H]4OC(C)=O)[C@@]2(C)C[C@@H]1N1CCCCC1`, the Potency result was “inactive”.

Regarding `CN1CCC(=C2c3ccccc3C=Cc3ccccc32)CC1`, the Potency entry was “inactive”.

For the compound `Nc1ccc(C(=O)Nc2ccccc2N)cc1`, the Potency result was “inactive”.

Turning to `Nc1nc(N)c(-c2ccccc2)s1`, the Potency was 30.9 µM (active).

Consider `O=C(O)C(c1ccc(Cl)cc1)c1ccc(Cl)cc1`, for which the Potency entry was “inactive”.

Regarding `O=C(O)C1CCC(C(=O)O)CC1` (configuration not stated), the Potency result is “inactive”.

The next experiment deals with Voltage-gated inwardly rectifying potassium channel KCNH2 (Homo sapiens) (UniProt Q12809). The experiment can be described thus: Human Ether-a-go-go-Related Gene (hERG) channel small molecule antagonists: fluorescence cell-based qHTS assay (AID 1671200).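 On activity change, negative = inhibition: hERG-expressing U2OS cells given a thallium stimulus after FluxOR II dye loading.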 The note with it: hERG-U2OS cells, FluxOR thallium flux fluorescence; series mostly up to 76.8 µM. Summed up:
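Cell line hERG-U2OS; dye FluxOR II, 1 h RT dark; Tl+ stimulus; ex 480/em 540 nm, read each second for 2 min.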
In general terms: Block of hERG is tested as a sign of cardiac risk.
Regarding `c1ccc(OCc2ccc(CCCN3CCOCC3)cc2)cc1`, the Potency is 12 µM (active).

Regarding `CC(=O)/C=C/C1C(C)=CCCC1(C)C` (configuration not stated), the Potency result was “inactive”.

Regarding `N#Cc1cc2ccccc2c2ccccc12`, the Potency result was “inactive”.

For `O=c1c2ccccc2nnn1CCl`, the Potency entry is “inactive”.

On to `CC(C)c1ccc2c(C(C)C)cc(C(C)C)c(S(=O)(=O)O)c2c1`, for which the Potency result is “inactive”.

As to `ClC(Cl)(Cl)c1ccc(C(Cl)(Cl)Cl)cc1`, the Potency is 6.85 µM (active).

Take `O=C(NS(=O)(=O)/C=C/c1cccs1)c1ccc(F)cc1Br`: the Potency entry was “inactive”.

As for `NC(N)=N/N=C/c1c(Cl)cccc1Cl`, the Potency result is “inactive”.

Consider `COc1ccc2[nH]c(S(=O)Cc3ncc(C)c(OC)c3C)nc2n1` (configuration not stated), for which the Potency result is “inactive”.

Turning to `C=CC[N+]1([C@H]2C[C@H]3[C@@H]4CC[C@H]5C[C@H](OC(C)=O)[C@@H](N6CCCCC6)C[C@]5(C)[C@H]4CC[C@]3(C)[C@H]2OC(=O)CC)CCCCC1`, the Potency result is “inactive”.

Turning to `COc1ccccc1OC(=O)Oc1ccccc1OC`, the Potency result was “inactive”.

Take `Nc1cnn([C@@H]2O[C@H](CO)[C@@H](O)[C@H]2O)c(=O)n1`: the Potency result was “inactive”.

On to `CCOc1ccc2[nH]cc(C(=O)NCc3ccccc3)c(=O)c2n1`, for which the Potency entry was “inactive”.

Regarding `Cn1c(=O)c2c(ncn2CC(O)CO)n(C)c1=O` (configuration not stated), the Potency entry is “inactive”.

As to `Cc1c(Cn2ccnc2)c2ccccc2n1CCC(=O)O`, the Potency result was “inactive”.

As for `CCCCOC(=O)c1ccccc1C(=O)OCC(CC)CCCC` (configuration not stated), the Potency entry is “inactive”.

`Cn1sccc1=O`: the Potency result was “inactive”.

Turning to `CCOC(=O)C1=C(C)NC(C)=C(C(=O)OC)C1c1cccc([N+](=O)[O-])c1` (configuration not stated), the Potency entry was “inactive”.

On to `O=C(c1ccc(O)cc1)c1ccc(O)cc1`, for which the Potency entry is “inactive”.

`C=Cc1c(C)c2cc3[nH]c(cc4nc(cc5nc(cc1[nH]2)C(C)=C5CCC(=O)O)C(CCC(=O)O)=C4C)c(C)c3C=C`: the Potency result was “inactive”.

For the compound `CCCC[C@H]1CN(CC2CCOCC2)C(=O)OC12CCN(C1(C)CCN(C(=O)c3c(C)ncnc3C)CC1)CC2`, the Potency was 12.2 µM (active).

As to `CCCCCCOC(=O)CCC`, the Potency entry is “inactive”.

Regarding `CC(=O)c1c(C)c([N+](=O)[O-])c(C(C)(C)C)c([N+](=O)[O-])c1C`, the Potency result is “inactive”.

Regarding `Oc1ccc(Sc2ccc(O)cc2)cc1`, the Potency result was “inactive”.

As to `O=C(Nc1ccccc1)OCC(CN1CCCCC1)OC(=O)Nc1ccccc1` (configuration not stated), the Potency was 6.01 µM (active).

On to `S=C(S)NCCNC(=S)S`, for which the Potency entry is “inactive”.

In the case of `CC(=O)O[C@H]1C[C@@H]2CC[C@@H]3[C@H](CC[C@@]4(C)[C@H]3C[C@H]([N+]3(C)CCCCC3)[C@@H]4OC(C)=O)[C@@]2(C)C[C@@H]1N1CCCCC1`, the Potency result is “inactive”.

For the compound `Nc1ccc(C(=O)Nc2ccccc2N)cc1`, the Potency entry is “inactive”.

For the compound `Nc1nc(N)c(-c2ccccc2)s1`, the Potency result was “inactive”.

Take `O=C(O)C(c1ccc(Cl)cc1)c1ccc(Cl)cc1`: the Potency result was “inactive”.

On to `O=C(O)C1CCC(C(=O)O)CC1` (configuration not stated), for which the Potency entry was “inactive”.
